Source: PubChem BioAssay (National Center for Advancing Translational Sciences (NCATS))
In the library only some 18% were active in any assay of this set; here they are far more common.
TDP1 cell noCPT: qHTS for Inhibitors of human tyrosyl-DNA phosphodiesterase 1 (TDP1): qHTS in cells in absence of CPT | DT40 Tdp1-/- hTDP1 cells, no CPT, ATP luminescence, 48 h | Potency, µM (highest dose often 46.2 µM), most hits filed as inhibitors | actives 15% (n = 420,000); further: nearly all actives have a fitted effect of over 55% in size
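Camptothecin absent (DMSO only). Human TDP1-complemented DT40 knockout cells, 400 cells/well, 37 °C for minimum 48 hr; ATP measured via CellTiter-Glo, 30 min dark incubation, luminescence.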
TDP1 cell CPT: DT40-hTDP1 cell growth loss with CPT. chicken DT40 Tdp1-/-;hTDP1 cells + 20 nM CPT, ATP luminescence, 48 h. Potency, µM (series often up to 46.2 µM), hits mostly inhibitors. actives 12% (n = 420,000). AID 686979; further: nearly all actives have a fitted effect of over 55% in size
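Chicken DT40 Tdp1-/- cells stably complemented with human TDP1 were seeded at 400 cells/well in medium containing 20 nM camptothecin, exposed to pin-transferred compounds, and grown at 37 °C for at least 48 hr. Viability was read as ATP luminescence.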
VDR inhibitor: vitamin D3 receptor (human) inhibition; VDR-SRC2-3 peptide fluorescence polarization, 2 h; P11473; AID 504847; Potency, µM, most hits filed as inhibitors; actives 0.93% (n = 400,000)
Target sequence (P11473 whole entry, looked up): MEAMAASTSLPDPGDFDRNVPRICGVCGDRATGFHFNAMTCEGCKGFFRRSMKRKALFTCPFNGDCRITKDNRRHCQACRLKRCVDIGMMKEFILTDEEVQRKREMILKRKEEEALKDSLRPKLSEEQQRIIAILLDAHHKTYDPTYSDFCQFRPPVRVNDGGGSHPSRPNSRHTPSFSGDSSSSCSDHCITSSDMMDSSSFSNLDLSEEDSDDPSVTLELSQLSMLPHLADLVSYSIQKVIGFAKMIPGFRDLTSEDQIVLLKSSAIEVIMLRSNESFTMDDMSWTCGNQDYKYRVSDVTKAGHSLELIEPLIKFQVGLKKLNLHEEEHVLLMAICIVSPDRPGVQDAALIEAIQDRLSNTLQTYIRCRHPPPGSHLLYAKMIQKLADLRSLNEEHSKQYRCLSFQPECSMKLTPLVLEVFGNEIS
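Fluorescence polarization assay measuring small-molecule disruption of VDR binding to the coregulator peptide SRC2-3. Compounds were pin-transferred (23 nl) into the reagent mix and incubated 2 h at room temperature before reading.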
TDP1 block: blocks human tyrosyl-DNA phosphodiesterase 1; actives 0.28% (n = 350,000); recombinant TDP1, AlphaScreen DNA substrate cleavage; Potency, µM (highest dose often 130 µM), usual class: inhibitors; Q9NUW8; further: nearly all actives have a fitted effect of over 40% in size
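Steps: enzyme plus compound, 15 min RT; add biotin/phosphotyrosine-FITC oligonucleotide (15 nM final), react 5 min; add donor/acceptor beads (10 ug/ml final), 10 min; read AlphaScreen. Tdp1 at 1 nM final.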
KAT2A inh: blocks human GCN5L2 histone acetyltransferase. actives 0.21% (n = 390,000). GCN5L2 HAT assay, ThioGlo1 CoA-SH fluorescence. Potency, µM (doses to about 58.9 µM), usual class: inhibitors. Q92830
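ThioGlo1-coupled HAT assay: 20nM GCN5L2, 70uM acetyl-CoA, 75uM H3(1-25) peptide, pH 7.5. Fluorescence read at 340/540nm at start and after 20 min at room temperature.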
PLK1 PBD inh: PLK1 (human) polo-box domain binding inhibition | Plk1 PBD binding of FITC phosphopeptide, fluorescence polarization | Potency, µM, most hits filed as inhibitors | P53350 | actives 2.8% (n = 360,000); further: series mostly up to about 57 µM; nearly all actives have a fitted effect of over 65% in size
Numbers stand for hits; . = inactive; ? = inconclusive; / = not tested or not shown; [ ] = dose if it differs, or a comment. The call rests on the fitted dose curve; in most records, active means well fitted curve in the direction sought with a large enough effect; inconclusive means small, poorly fitted or top-dose-only effect, or another doubt; inactive means no such curve, though single readings can be large; an effect the other way counts as inactive or inconclusive.

SMILES	TDP1 cell noCPT	TDP1 cell CPT	VDR inhibitor	TDP1 block	KAT2A inh	PLK1 PBD inh
Cc1cc(Br)cn2c(Cc3cccc(F)c3)c(C3CCCCC3)nc12	?	?	/	/	/	.
NS(=O)(=O)c1cccc(NC(=O)COC(=O)/C(=C/c2cccs2)c2cccs2)c1	23.1µM	?	.	.	.	.
CCN(CC)S(=O)(=O)c1ccc(OC)c(NC(=O)COc2ccc3c(C)cc(=O)oc3c2)c1	.	.	.	.	.	.
C#CCNC(=O)C[C@@H]1C[C@@]2(C(=O)OC)CC(C)(C)CC=C2N(Cc2ccccc2)C1=O	?	?	/	/	/	.
Cc1ccc(NC(=O)c2c(C)oc3ccc(O)c(CN4CCCCCC4)c23)c(C)c1	6.5µM	9.2µM	.	.	.	/
CC1(C)CC(=O)C(C(c2ccccc2F)C2C(=O)CC(C)(C)CC2=O)C(=O)C1	.	.	?	.	.	?
CCOC(=O)c1c(N)sc2c(OCC)c(Br)ccc12	?	?	.	.	.	.
CCOC(=O)c1ccc(NC(=S)N2CCSC2c2ccc(OC)cc2)cc1 (centres undefined)	?	.	.	.	.	.
NC(=NCc1ccc(Cl)cc1Cl)NC(=O)c1nc(Cl)c(N)nc1N	4.41µM	6.23µM	.	.	.	/
CC(C)N1CCc2c(sc(NC(=O)c3cc4cc([N+](=O)[O-])ccc4s3)c2C(N)=O)C1	4.6µM	4.6µM	.	.	.	.
O=C(NCCN1CCOCC1)c1cc(S(=O)(=O)Nc2ccccc2F)c(Cl)cc1Cl	.	.	.	.	.	34µM
CCOc1ccc(S(=O)(=O)NCc2cccs2)cc1C(C)C	?	?	.	.	.	.
N#CC1=C(S)N(c2ccccc2)C(c2ccc(-c3cc(Cl)ccc3Cl)o2)NC1=O (centres undefined)	.	.	79µM	.	?	?
CC(OC(=O)/C=C/c1ccccc1)C(=O)N1CCc2ccccc21 (centres undefined)	.	.	.	/	.	.
C#CCNC(=O)C[C@@H]1C[C@@]2(C(=O)OCC)CCCC=C2N(CCCCCCCC)C1=O	13µM	16µM	/	/	/	.
CCOC(=O)Cc1[nH]nc2c1C(C1C=CCCC1)C(C#N)=C(N)O2 (centres undefined)	23µM	?	.	.	.	.
CC1=C([N+](=O)[O-])C(c2cccc(Br)c2)C2=C(N1)c1ccccc1C2=O (centres undefined)	1.8µM	1µM	.	.	?	.
Cc1nn2c(=O)cc(COC(=O)c3ccc(NC(=O)COc4ccccc4F)cc3)nc2s1	5.2µM	5.8µM	.	.	.	/
Cc1cccc(NC(=O)c2oc3ccc(S(=O)(=O)N4CCC5(CC4)OCCO5)cc3c2C)c1C	18µM	16µM	.	.	.	/
CCC(=O)N(C)CCc1cc2c(c(OC)c1/C=N/NC(=O)c1ccc(Br)cc1)OCO2	.	.	?	.	.	24µM
O=C(COc1ccc2c(-c3ccccc3)cc(=O)oc2c1)Nc1ccc(CN2CCOCC2)cc1	?	20.6µM	.	.	.	.
CCN(CC)S(=O)(=O)c1ccc2oc(C(=O)NC(C)C)c(C)c2c1	?	?	.	.	.	27µM
CCc1ccc(NC(=O)C(=O)NCC2CCCN2S(=O)(=O)c2cccs2)cc1 (centres undefined)	15µM	18µM	.	.	.	.
COc1ccc(N(CC(=O)NCCc2ccccc2)S(=O)(=O)c2c(C)nn(C)c2C)cc1	?	.	.	.	.	/
COc1cc(F)ccc1CN1CCC(C(=O)Nc2ccc(Oc3ccccc3)nc2)CC1	16.4µM	?	.	.	.	.
SMILES	TDP1 cell noCPT	TDP1 cell CPT	VDR inhibitor	TDP1 block	KAT2A inh	PLK1 PBD inh
CCC(c1nnnn1Cc1ccco1)N(CCc1ccccc1)Cc1cc2cc(C)ccc2[nH]c1=O (centres undefined)	?	21µM	.	.	.	.
CCC[C@H]1CN(Cc2ccccc2)C(=O)[C@@H]1CC(=O)NC	.	.	/	/	/	.
COc1ccc(/C=C2\N=C(c3ccccc3)NNC2=O)cc1	.	.	.	.	.	.
O=C(CCC(=O)N1CC2CCCN2c2ccccc21)NCc1ccccc1F (centres undefined)	18µM	12µM	.	.	.	/
CCCCC1=CC2=CC(=O)C(C)(OC(=O)CC)C(=O)C2=CN1C1CCCC1 (centres undefined)	?	?	.	.[12.3 µM]	.	?
CCOc1cc(C(c2c(C)[nH][nH]c2=O)c2c(C)[nH][nH]c2=O)cc([N+](=O)[O-])c1O	.	.	.	/	.	.
CC(=O)N1CCCc2cc(S(=O)(=O)N3CCCC(C(=O)NCc4ccccc4Cl)C3)ccc21 (centres undefined)	26µM	21µM	.	.	.	.
C=C(C)C(COc1c2occc2cc2ccc(=O)oc12)OC(C)(C)C(O)COc1c2occc2cc2ccc(=O)oc12 (centres undefined)	14.6µM	13µM	.	.	.	.
COc1cccc(/C=C2\SC(=S)N(CCC(=O)N3CCCCC3)C2=O)c1	4.11µM	6.51µM	.	.	.	.
COC(=O)c1sc(=S)n(-c2ccccc2OC)c1N	.	.	.	.	.	.
CC1CCN(c2nc3ccc(C(=O)NCc4ccccc4)cc3s2)CC1	.	.	.	.	.	/
Cc1ccc(NC(=O)NC2CCCCCCC2)cc1C	.	?	.	.	.	.
C[C@@H](NC(=O)[C@@H]1CCCN1C(=O)[C@@H]1CCCN1C(=O)OC(C)(C)C)c1ccccc1	.	.	/	/	/	.
O=C(Nc1ccc2c(c1)CCC2)c1ccccc1	16µM	?	.	.	.	.
COCC(=O)N1CCC(Oc2ccc(C(=O)N3CCCCCC3)cc2)CC1	.	.	.	.	.	.
Cc1cccc(CNC(=O)Cn2ccc3cc(S(=O)(=O)N4CCC(C)CC4)ccc32)c1	?	?	.	.	.	/
CCOC(=O)/C(C#N)=C\c1c(OCC)n(CC)c2ccccc12	18µM	?	.	.	.	.
COc1ccc2c(c1)C(=O)[C@H](OC(=O)Nc1ccc(OC(F)F)cc1)[C@@H](c1ccc(OC)c(Br)c1)O2	/	/	.	.	/	/
CC(OC(=O)c1cc(=O)[nH]c2ccccc12)C(=O)Nc1ccccc1F (centres undefined)	.	.	.	.[0.505 µM]	.	.
Cc1ccc(-n2cnc3c(=O)[nH]cnc32)cc1[N+](=O)[O-]	.	.	.	/	/	.
CCOc1ccc2[nH]c(=O)c(CN(CCN3CCCC3)C(=S)Nc3ccccc3OCC)cc2c1	23µM	?	.	.	.	.
